From PubChem BioAssay (Tox21)
Records with an inconclusive call do not appear. Calls of active or inactive are those of the source. Unless noted, the call rests on the fitted dose curve; in most records, active means well fitted curve in the direction sought with a large enough effect in the repeat runs; inconclusive means weak or mixed curves; inactive means no such curve, though single readings can be large; an effect the other way counts as inactive or inconclusive.

Assays:
[1] = qHTS assay for small molecule agonists of the p53 signaling pathway (AID 651631; calls by dose curve; further: nearly all actives have a fitted effect of over 15% in size)
Outline: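 Agonist mode screen using a stably integrated beta-lactamase gene under p53 response elements in HCT-116 cells. Compound exposure lasts 16 h at 37 °C; fluorescence intensity is measured following 2 h FRET substrate loading.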

[2] = qHTS assay for small molecules that induce genotoxicity in human embryonic kidney cells expressing luciferase-tagged ATAD5 (AID 651632); further: nearly all actives have a fitted effect of over 15% in size
Outline: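 ATAD5-luc HEK293T, 2,000 cells/well; cpd or DMSO pin-transferred; 16 hr, 37C/5% CO2; Amplite 30 min RT; luminescence.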

[3] = qHTS assay for small molecule agonists of the p53 signaling pathway - cell viability (AID 651633; calls by dose curve;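 further: p53RE-bla HCT reporter cells with a stable beta-lactamase p53 reporter; series mostly up to about 83 µM; nearly all actives have a fitted effect of over 30% in size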)
Outline: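 p53RE-bla cells, seeded at 4,000 per well and rested 5 h at 37 C/5% CO2, received compounds in DMSO for 16 h at 37 C. CellTiter-Glo was then added, and luminescence was read after 30 min at room temperature to gauge cytotoxicity.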

[4] = qHTS assay for small molecule disruptors of the mitochondrial membrane potential - cell viability (AID 720634; calls by dose curve;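 further: human HepG2 liver cancer cells; series mostly up to about 83 µM; nearly all actives have a fitted effect of over 20% in size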)
Outline: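 Cells: HepG2, 2,000/well, attached overnight. Compound 1 hr, 37 C/5% CO2. +m-MPI dye, +CellTiter-Glo 30 min RT. Readout: luminescence (ATP).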

[5] = qHTS assay for small molecule disruptors of the mitochondrial membrane potential (AID 720635)
Outline: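 HepG2 cells (2,000/well) attached overnight at 37C, then took compound for 1 hr at 37C, 5% CO2. Mito-MPS dye was added for 30 min; fluorescence was read at 490/535 nm (monomers) and 540/590 nm (aggregates).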

[6] = qHTS assay to test for compound auto fluorescence at 590 nm (red) in HepG2 cells (AID 720674)
Outline: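 Rose Bengal sodium served as the red fluorophore standard. HepG2 monolayers (overnight attachment, MEM with 10% FBS) were exposed to test compounds for 1 hr at 37 C and read at Ex 540/Em 590 nm.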

[7] = qHTS assay to test for compound auto fluorescence at 535 nm (green) in HepG2 cells (AID 720675)
[8] = qHTS assay to test for compound auto fluorescence at 460 nm (blue) in HEK293 cells (AID 720678)
Outline: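 Auto fluorescence in the blue band was quantified as triamterene equivalency. HEK293 cells were seeded at 2,000/well, dosed after a 4-5 hr attachment, and kept overnight at 37C before the 405/460 nm reading.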

[9] = qHTS assay to test for compound auto fluorescence at 590 nm (red) in HEK293 cells (AID 720679)
Outline: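 Autofluorescence equivalency to Rose Bengal sodium, 540/590nm, in HEK293 cells exposed overnight to 23 nL compound per well.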

[10] = qHTS assay to test for compound auto fluorescence at 535 nm (green) in HEK293 cells (AID 720680)
[11] = qHTS assay to test for compound auto fluorescence at 460 nm (blue) in HEK293 cell free culture (AID 720681)
Outline: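 Test compounds were pinned into cell-free culture medium (DMEM with 10% FBS) and fluorescence was read directly at Ex/Em 405/460 nm. Signals were expressed as fluorescence equivalents of triamterene, with DMSO vehicle as control.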

[12] = qHTS assay to test for compound auto fluorescence at 535 nm (green) in HEK293 cell free culture (AID 720682)
Outline: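 No cells present: wells hold DMEM supplemented with 10% FBS, into which compound or vehicle is pinned. Green emission is then recorded (485 nm excitation, 535 nm emission) and scaled to fluorescein.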

[13] = qHTS assay to test for compound auto fluorescence at 590 nm (red) in HEK293 cell free culture (AID 720683)
Outline: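 Tox21 10K library compounds were pinned into cell-free DMEM with 10% FBS and fluorescence was read at excitation 540 nm. Activity is expressed as Rose Bengal sodium equivalency.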

[14] = qHTS assay to test for compound auto fluorescence at 590 nm (red) in HepG2 cell free culture (AID 720684)
Outline: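 Red fluorescence (540 nm excitation, 590 nm emission) was measured after compound transfer into cell-free MEM supplemented with 10% FBS. Values are equivalencies against Rose Bengal sodium.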

[15] = qHTS assay to test for compound auto fluorescence at 535 nm (green) in HepG2 cell free culture (AID 720686)
[16] = qHTS assay to test for compound auto fluorescence at 460 nm (blue) in HepG2 cells (AID 720687)
Outline: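 Cells (2,000/well in MEM with 10% FBS) attached overnight at 37 C, then were exposed to compound or DMSO for 1 hr at 37 C, 5% CO2. Fluorescence read at Ex/Em 405/460 nm, expressed as triamterene-equivalent signal.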

[17] = molecular target: Glucocorticoid receptor (Homo sapiens) (UniProt P04150); assay: qHTS assay to identify small molecule agonists of the glucocorticoid receptor (GR) signaling pathway (AID 720691; active means well fitted activation curve with a large enough effect in the signal ratio in the repeat runs, not every such curve was filed as active; the % refers to the signal ratio)
Outline: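 Fluorescence intensity from LiveBLAzer B/G FRET substrate (2 h, room temperature) reports beta-lactamase expression driven by the glucocorticoid response element in GR-bla HeLa cells after 18 h compound exposure at 37 C.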

[18] = molecular target: Glucocorticoid receptor (Homo sapiens) (UniProt P04150); assay: qHTS assay to identify small molecule antagonists of the glucocorticoid receptor (GR) signaling pathway (AID 720692; active means well fitted inhibition curve with a large enough effect in the signal ratio in the repeat runs, not every such curve was filed as active; the % refers to the signal ratio)
Outline: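 HeLa GR-bla cells; cmpd + dex 5 nM final, 18 h 37 C; LiveBLAzer B/G FRET substrate 2 h RT; fluorescence intensity read. Antagonist mode, qHTS.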

[19] = qHTS assay for small molecules that induce genotoxicity in human embryonic kidney cells expressing luciferase-tagged ATAD5 - cell viability (AID 651634; calls by dose curve; further: nearly all actives have a fitted effect of over 25% in size)
Outline: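 Fluorescence from CellTiter-Fluor, reporting protease activity within live cells, served as the viability read-out. HEK293T cells carrying luciferase-tagged ATAD5 had been treated with compound for 15.5 hr at 37C.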

[20] = qHTS assay to test for compound auto fluorescence at 460 nm (blue) in HepG2 cell free culture (AID 720685)
Outline: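 Compound (23 nL) or DMSO pinned into cell-free MEM with 10% FBS; blue fluorescence read at 405/460 nm excitation/emission, expressed as auto-fluorescence equivalency to triamterene.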
On the % scale 0 is the no-effect control and ±100 the full control effect.

Sequence of Glucocorticoid receptor (Homo sapiens) (P04150 whole entry, looked up): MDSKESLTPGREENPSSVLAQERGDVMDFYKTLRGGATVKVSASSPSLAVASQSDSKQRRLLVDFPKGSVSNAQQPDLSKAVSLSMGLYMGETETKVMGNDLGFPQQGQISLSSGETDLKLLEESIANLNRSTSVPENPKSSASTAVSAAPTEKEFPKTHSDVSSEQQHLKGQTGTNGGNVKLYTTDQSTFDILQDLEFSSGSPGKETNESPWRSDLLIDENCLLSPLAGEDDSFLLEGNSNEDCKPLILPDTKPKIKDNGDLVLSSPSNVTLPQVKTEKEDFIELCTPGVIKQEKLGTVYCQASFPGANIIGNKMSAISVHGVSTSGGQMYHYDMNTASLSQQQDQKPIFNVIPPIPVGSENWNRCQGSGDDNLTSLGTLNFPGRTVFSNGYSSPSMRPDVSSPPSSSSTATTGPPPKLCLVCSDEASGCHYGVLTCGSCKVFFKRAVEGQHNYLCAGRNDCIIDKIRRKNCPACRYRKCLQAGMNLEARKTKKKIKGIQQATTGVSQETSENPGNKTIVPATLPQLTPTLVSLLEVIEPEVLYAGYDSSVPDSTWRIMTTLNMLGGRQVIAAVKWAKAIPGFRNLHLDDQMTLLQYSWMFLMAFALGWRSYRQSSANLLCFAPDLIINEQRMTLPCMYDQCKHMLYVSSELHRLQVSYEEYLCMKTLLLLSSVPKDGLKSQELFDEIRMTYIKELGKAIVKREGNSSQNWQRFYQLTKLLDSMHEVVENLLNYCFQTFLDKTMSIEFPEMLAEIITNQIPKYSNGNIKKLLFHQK

COc1cc(C=O)ccc1OC(=O)C(C)C
inactive: outcome [1] | outcome [2] | outcome [3] | outcome [4] | Potency [5] | outcome [6] | outcome [7] | outcome [8] | outcome [9] | outcome [10] | outcome [11] | outcome [12] | outcome [13] | outcome [14] | outcome [15] | outcome [16] | Potency [17] | outcome [18]

O=C(O)C(=O)Nc1cccc(-c2nn[nH]n2)c1
inactive: outcome [1] | outcome [2] | outcome [3] | Potency [19] | outcome [4] | outcome [6] | outcome [7] | outcome [10] | outcome [11] | outcome [12] | outcome [13] | outcome [14] | outcome [20] | outcome [15] | outcome [16] | Potency [17] | outcome [18]

O=C1OC(=O)c2cc(Oc3ccc4c(c3)C(=O)OC4=O)ccc21
inactive: outcome [1] | outcome [2] | outcome [3] | Potency [19] | outcome [4] | outcome [6] | outcome [7] | outcome [8] | outcome [11] | outcome [12] | outcome [13] | outcome [14] | outcome [20] | outcome [15] | outcome [16]

CO[Si](CCCCl)(OC)OC
inactive: outcome [1] | outcome [2] | outcome [3] | Potency [19] | outcome [4] | outcome [6] | outcome [7] | outcome [8] | outcome [9] | outcome [10] | outcome [11] | outcome [12] | outcome [13] | outcome [14] | outcome [15] | outcome [16] | Potency [17] | outcome [18]

OC(CCN1CCCCC1)(c1ccccc1)c1ccccc1
inactive: outcome [2] | outcome [3] | Potency [19] | outcome [4] | outcome [6] | outcome [7] | outcome [8] | outcome [9] | outcome [10] | outcome [11] | outcome [12] | outcome [13] | outcome [14] | outcome [16]

O=C(c1ccc2c(c1)C(=O)OC2=O)c1ccc2c(c1)C(=O)OC2=O
inactive: outcome [2] | outcome [3] | Potency [19] | outcome [4] | outcome [6] | outcome [7] | outcome [8] | outcome [9] | outcome [10] | outcome [11] | outcome [12] | outcome [13] | outcome [14] | outcome [20] | outcome [15] | outcome [16] | Potency [17] | outcome [18]

O=[Si]=O
inactive: outcome [2] | outcome [3] | Potency [19] | outcome [4] | Potency [5] | outcome [6] | outcome [7] | outcome [9] | outcome [10] | outcome [11] | outcome [12] | outcome [13] | outcome [14] | outcome [20] | outcome [15] | outcome [16] | Potency [17] | outcome [18]

CN(C)CCCNCCC#N
inactive: outcome [2] | outcome [3] | Potency [19] | outcome [4] | outcome [6] | outcome [7] | outcome [8] | outcome [9] | outcome [10] | outcome [11] | outcome [12] | outcome [13] | outcome [14] | outcome [20] | outcome [15] | outcome [16]

Cc1cccc(Nc2ccncc2S(=O)(=O)NC(=O)NC(C)C)c1
inactive: outcome [2] | outcome [3] | Potency [19] | outcome [4] | Potency [5] | fluorescence, relative to Rose Bengal [6] -0.554% [at 18.6 µM] | fluorescence, % of fluorescein control [7] 0.0113% [at 18.6 µM] | fluorescence, % of triamterene [8] 0.173% [at 18.6 µM] | fluorescence, % of fluorescent control [9] 0.875% [at 18.6 µM] | fluorescence, % of fluorescent control [11] -0.219% [at 18.6 µM] | activity change [12] -0.379% [at 18.6 µM] | fluorescence, % of fluorescent control [13] 0.257% [at 18.6 µM] | fluorescence, % of Rose Bengal [14] -0.0539% [at 18.6 µM] | fluorescence, % of fluorescent control [20] -0.124% [at 18.6 µM] | fluorescence, % of fluorescein control [15] 0.0067% [at 18.6 µM] | fluorescence, % of fluorescent control [16] -0.0073% [at 18.6 µM] | Potency [17] | outcome [18]

CCc1nccnc1C
inactive: outcome [2] | outcome [3] | Potency [19] | outcome [4] | outcome [6] | outcome [7] | outcome [8] | outcome [9] | outcome [10] | outcome [11] | outcome [12] | outcome [13] | outcome [14] | outcome [20] | outcome [15] | outcome [16] | Potency [17] | outcome [18]

O=C1OC(=O)c2ccccc21
inactive: outcome [2] | outcome [3] | Potency [19] | outcome [4] | Potency [5] | outcome [6] | outcome [7] | outcome [8] | outcome [9] | outcome [11] | outcome [12] | outcome [13] | outcome [14] | outcome [20] | outcome [16] | Potency [17]

CC(=O)c1ccc(OCC(=O)N2CCCCC2)cc1
inactive: outcome [2] | outcome [3] | Potency [19] | outcome [4] | Potency [5] | outcome [6] | outcome [7] | outcome [8] | outcome [9] | outcome [10] | outcome [11] | outcome [12] | outcome [13] | outcome [14] | outcome [15] | outcome [16] | Potency [17] | outcome [18]

C[C@H](CCC(=O)NCC(=O)O)[C@H]1CC[C@H]2[C@@H]3[C@H](O)C[C@@H]4C[C@H](O)CC[C@]4(C)[C@H]3C[C@H](O)[C@]12C
inactive: outcome [2] | outcome [3] | Potency [19] | outcome [4] | Potency [5] | outcome [6] | outcome [7] | outcome [8] | outcome [9] | outcome [10] | outcome [11] | outcome [12] | outcome [13] | outcome [14] | outcome [20] | outcome [16] | Potency [17] | outcome [18]

CC1(N)CCC(C(C)(C)N)CC1 (centres undefined)
inactive: outcome [2] | outcome [3] | Potency [19] | outcome [4] | Potency [5] | outcome [6] | outcome [7] | outcome [8] | outcome [9] | outcome [10] | outcome [11] | outcome [12] | outcome [13] | outcome [14] | outcome [20] | outcome [15] | outcome [16] | Potency [17] | outcome [18]

C=CCOc1c(Br)cc(C(C)(C)c2cc(Br)c(OCC=C)c(Br)c2)cc1Br
inactive: outcome [2] | outcome [3] | Potency [19] | outcome [4] | Potency [5] | outcome [6] | outcome [7] | outcome [8] | outcome [9] | outcome [10] | outcome [11] | outcome [12] | outcome [13] | outcome [14] | outcome [20] | outcome [15] | outcome [16] | Potency [17]
